Measured values taken from PubChem BioAssay (NCATS).
Values joined by “and” are separate entries in the source; they are usually repeats but may differ in a detail not shown here. Identical values can stand only once. Results filed as inconclusive are left out. Unmarked numbers belong to inactive results. Active and inactive are the calls of the source. The call rests on the fitted dose curve; in most records, active means well fitted inhibition curve with a large enough effect; inconclusive means small, poorly fitted or top-dose-only effect; inactive means flat fitted curve, though single readings scatter.

Biological target: Voltage-gated inwardly rectifying potassium channel KCNH2 (Homo sapiens) (UniProt Q12809)
Test: qHTS Assay for Small Molecule Inhibitors of the Human hERG Channel Activity (AID 588834);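 further: lower thallium flux fluorescence means stronger hERG block; nearly all actives have a fitted effect of over 50% in size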; further: potency means the concentration at half of the fitted maximal effect; on activity change, negative = inhibition: top concentration of the series differs between compounds; on the % scale 0 is the no-effect control and ±100 the full control effect
Details: U2OS BacMam hERG, FluxOR thallium flux fluorescence; series mostly up to 46.1 µM; activity change, negative = inhibition: at the top concentration
In short: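 hERG-BacMam U2OS, 2000 cells/well; 0.7X FluxOR loading 1 hr RT dark; cpd ~10 min 37 °C; stim buffer; FDSS fluorescence 2 min @ 1 s; AC50 Hill fit.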

Sequence of Voltage-gated inwardly rectifying potassium channel KCNH2 (Homo sapiens) (Q12809 whole entry, looked up): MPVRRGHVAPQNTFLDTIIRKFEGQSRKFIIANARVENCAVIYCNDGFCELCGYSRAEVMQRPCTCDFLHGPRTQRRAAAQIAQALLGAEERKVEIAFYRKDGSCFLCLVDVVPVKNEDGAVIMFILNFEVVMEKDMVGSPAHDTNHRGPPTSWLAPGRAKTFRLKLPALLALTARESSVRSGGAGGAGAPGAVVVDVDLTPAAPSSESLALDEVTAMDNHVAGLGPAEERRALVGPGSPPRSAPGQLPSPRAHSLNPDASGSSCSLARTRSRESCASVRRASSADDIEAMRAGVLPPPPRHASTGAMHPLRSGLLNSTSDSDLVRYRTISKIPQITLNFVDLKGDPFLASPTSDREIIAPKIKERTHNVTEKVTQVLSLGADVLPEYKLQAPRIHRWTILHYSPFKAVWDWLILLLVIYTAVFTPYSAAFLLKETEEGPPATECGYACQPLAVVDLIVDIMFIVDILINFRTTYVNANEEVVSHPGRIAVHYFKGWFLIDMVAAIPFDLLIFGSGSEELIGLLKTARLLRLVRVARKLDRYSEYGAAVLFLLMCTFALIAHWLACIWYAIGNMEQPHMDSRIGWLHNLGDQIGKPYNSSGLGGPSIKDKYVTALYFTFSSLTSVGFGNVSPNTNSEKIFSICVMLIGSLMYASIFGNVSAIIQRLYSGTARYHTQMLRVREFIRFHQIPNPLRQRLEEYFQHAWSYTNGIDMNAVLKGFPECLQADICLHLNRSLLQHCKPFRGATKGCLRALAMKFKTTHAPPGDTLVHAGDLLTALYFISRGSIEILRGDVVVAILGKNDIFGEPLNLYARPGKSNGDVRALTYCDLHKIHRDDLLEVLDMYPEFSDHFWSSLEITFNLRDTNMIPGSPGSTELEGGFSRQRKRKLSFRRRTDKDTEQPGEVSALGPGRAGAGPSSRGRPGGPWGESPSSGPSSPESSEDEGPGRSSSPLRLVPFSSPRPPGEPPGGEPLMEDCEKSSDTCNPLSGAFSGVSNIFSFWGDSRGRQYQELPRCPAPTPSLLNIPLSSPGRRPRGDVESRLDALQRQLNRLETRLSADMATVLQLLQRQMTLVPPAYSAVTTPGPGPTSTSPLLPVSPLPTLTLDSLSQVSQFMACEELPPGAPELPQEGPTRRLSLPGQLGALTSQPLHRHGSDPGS

Row | SMILES | Potency | activity change, negative = inhibition
1 | Cc1cnc(C(=O)O)c[n+]1[O-] | inactive | –
2 | CC(=O)CCCCn1c(=O)c2c(ncn2C)n(C)c1=O | inactive | –
3 | COc1ccccc1N1CCN(CCCNc2cc(=O)n(C)c(=O)n2C)CC1 | inactive | –
4 | C[N+](C)(C)CCCCCC[N+](C)(C)C | inactive | –
5 | O=C(NCCN1CCOCC1)c1ccc(Cl)cc1 | – | 14.2%
6 | CCN(CC)C(=O)c1ccc(O)c(OC)c1 | inactive | –
7 | Clc1ccc(Cn2c(CN3CCCC3)nc3ccccc32)cc1 | 1.41 µM (active) and 3.98 µM (active) | –
8 | Cc1cccc(C)c1OCC(C)N (stereo not drawn) | – | -7.84%
9 | C[C@@H](O)[C@H]1C(=O)N2C(C(=O)O)=C(S[C@@H]3CN[C@H](C(=O)N(C)C)C3)[C@H](C)[C@H]12 | – | 17.2%
10 | CC1(C)O[C@H]2C[C@@H]3[C@H]4CCC5=CC(=O)C=C[C@]5(C)[C@@]4(F)[C@@H](O)C[C@]3(C)[C@]2(C(=O)CO)O1 | – | 4.68%
11 | CCOC(=O)O[C@]1(C(=O)OCCl)CC[C@@H]2[C@H]3CCC4=CC(=O)C=C[C@]4(C)[C@@H]3[C@@H](O)C[C@@]21C | – | -5.11%
12 | CCN1CCC[C@H]1CNC(=O)c1cc(S(N)(=O)=O)ccc1OC | – | -4.37%
13 | NCCS | – | 14.8%
14 | CCN(CC)CCOC(=O)c1ccc(N)cc1 | inactive | –

Biological target: Luciferin 4-monooxygenase (Photinus pyralis) (UniProt P08659)
Test: Biochemical firefly luciferase enzyme assay for NPC (AID 624030);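 further: purified P. pyralis luciferase at 10 nM with luciferin and ATP substrate; 0% = DMSO and -100% = full luciferase inhibition by PTC124 control; nearly all actives have a fitted effect of over 70% in size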
Details: purified P. pyralis luciferase, luminescence, 5 min; series mostly up to 58.6 µM; activity change, negative = inhibition: at the top concentration
In short: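 Counter-screen for direct inhibition of the luciferase enzyme by approved-drug library compounds, run at 10 nM enzyme in 50 mM Tris acetate (final). Luminescence was read within 5 min of enzyme-buffer addition and normalized to PTC124 versus DMSO (0%).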

Sequence of Luciferin 4-monooxygenase (Photinus pyralis) (P08659 whole entry, looked up): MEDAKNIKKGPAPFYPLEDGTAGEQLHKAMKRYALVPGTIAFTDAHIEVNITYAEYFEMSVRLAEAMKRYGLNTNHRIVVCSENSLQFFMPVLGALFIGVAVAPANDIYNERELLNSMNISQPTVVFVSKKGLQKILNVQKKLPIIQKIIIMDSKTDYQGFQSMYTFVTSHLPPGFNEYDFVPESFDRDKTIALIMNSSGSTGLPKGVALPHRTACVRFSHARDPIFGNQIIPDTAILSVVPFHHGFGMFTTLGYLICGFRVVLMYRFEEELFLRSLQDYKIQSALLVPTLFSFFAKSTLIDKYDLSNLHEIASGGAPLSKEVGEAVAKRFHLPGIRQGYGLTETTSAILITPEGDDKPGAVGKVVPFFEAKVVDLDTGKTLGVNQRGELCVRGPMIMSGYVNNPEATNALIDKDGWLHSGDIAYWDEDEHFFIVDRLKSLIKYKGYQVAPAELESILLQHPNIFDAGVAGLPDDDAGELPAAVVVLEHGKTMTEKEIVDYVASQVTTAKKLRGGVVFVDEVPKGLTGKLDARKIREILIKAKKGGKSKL

Row | SMILES | activity change, negative = inhibition | Potency
15 | Clc1ccc(COC(Cn2ccnc2)c2ccc(Cl)cc2Cl)cc1 (stereo not drawn) | -1.01% | –
16 | CC(C)(C)c1ccc(C(O)CCCN2CCC(C(O)(c3ccccc3)c3ccccc3)CC2)cc1 (stereo not drawn) | – | inactive
17 | N#C[C@H]1C[C@H]2C[C@@H]2N1C(=O)[C@@H](N)C12CC3CC(CC(O)(C3)C1)C2 | -5.17% | –
18 | CN1C[C@H]2c3ccccc3Oc3ccc(Cl)cc3[C@@H]2C1 | -1.51% | –
19 | CCN(CC)CCNC(=O)c1ccc(N)cc1 | 1.01% | –
20 | Cc1cnc(C(=O)O)c[n+]1[O-] | 0.471% | –
21 | CCCCCN(C)CCC(O)(P(=O)(O)O)P(=O)(O)O | 3.09% | –
22 | CC(=O)CCCCn1c(=O)c2c(ncn2C)n(C)c1=O | 23.5% [at 24.9 µM] | –
23 | Cc1nnc(C(C)C)n1C1C[C@H]2CC[C@@H](C1)N2CC[C@H](NC(=O)C1CCC(F)(F)CC1)c1ccccc1 (stereo partly drawn) | 0.0269% | –
24 | COc1ccccc1N1CCN(CCCNc2cc(=O)n(C)c(=O)n2C)CC1 | – | inactive
25 | C[N+](C)(C)CCCCCC[N+](C)(C)C | -0.257% | –
26 | CN1[C@@H]2CCC[C@@H]1CC(NC(=O)c1nn(C)c3ccccc13)C2 (stereo partly drawn) | -0.987% | –
27 | O=C(NCCN1CCOCC1)c1ccc(Cl)cc1 | – | inactive
28 | CC(=O)Oc1cc2c(s1)CCN(C(C(=O)C1CC1)c1ccccc1F)C2 (stereo not drawn) | -8.79% | –
29 | O=C1Nc2ccc(Cl)cc2C(C#CC2CC2)(C(F)(F)F)O1 (stereo not drawn) | -3.53% | –
30 | CCN(CC)C(=O)c1ccc(O)c(OC)c1 | – | inactive
31 | Clc1ccc(Cn2c(CN3CCCC3)nc3ccccc32)cc1 | 2.29% [at 24.9 µM] | –
32 | COCCCCC(=NOCCN)c1ccc(C(F)(F)F)cc1 | 6.83% | –
33 | Cc1cccc(C)c1OCC(C)N (stereo not drawn) | 6.96% | –
34 | COc1ccc(Cc2nccc3cc(OC)c(OC)cc23)cc1OC | -5.22% [at 24.9 µM] | –
35 | COc1cc2ncnc(Nc3ccc(F)c(Cl)c3)c2cc1OCCCN1CCOCC1 | 3.87% | –
36 | C[C@@H](O)[C@H]1C(=O)N2C(C(=O)O)=C(S[C@@H]3CN[C@H](C(=O)N(C)C)C3)[C@H](C)[C@H]12 | 0.58% | –
37 | CC1(C)O[C@H]2C[C@@H]3[C@H]4CCC5=CC(=O)C=C[C@]5(C)[C@@]4(F)[C@@H](O)C[C@]3(C)[C@]2(C(=O)CO)O1 | 6.77% | –
38 | NC[C@@H]1O[C@@H](O[C@H]2[C@@H](O)[C@H](O[C@@H]3[C@@H](O)[C@@H](N)C[C@H](N)[C@H]3O[C@H]3O[C@H](CN)[C@@H](O)[C@@H](O)[C@H]3N)O[C@H]2CO)[C@H](N)[C@@H](O)[C@@H]1O | -0.287% | –
39 | CCOC(=O)O[C@]1(C(=O)OCCl)CC[C@@H]2[C@H]3CCC4=CC(=O)C=C[C@]4(C)[C@@H]3[C@@H](O)C[C@@]21C | 0.824% | –
40 | CCN1CCC[C@H]1CNC(=O)c1cc(S(N)(=O)=O)ccc1OC | 0.482% | –
41 | NCCS | – | inactive
42 | CCN(CC)CCOC(=O)c1ccc(N)cc1 | 1.6% [at 24.9 µM] | –
43 | NC(N)=Nc1nc(CSCC/C(N)=N/S(N)(=O)=O)cs1 | -2.9% | –
